Measurements reported in PubChem BioAssay (NCATS).
Where “and” joins values, the source holds several entries; their conditions need not be identical. Equal values may be shown once. Results filed as inconclusive are left out. Calls of active or inactive are those of the source. Unless noted, calls come from the whole dose curve; as a rule, active = well fitted curve in the direction sought with a large enough effect; inconclusive = small, poorly fitted or top-dose-only effect, or another doubt; inactive = no such curve, though single readings can be large; an effect the other way counts as inactive or inconclusive.

Legend:
[1] = Cell Viability - LYMP1-002 - Assay at 16 hr (AID 948); conditions: LYMP1-002 lymphoblastoid cell viability; series mostly up to 92.2 µM; note: potency is the fitted concentration of half-maximal effect;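 for activity change, negative = cytotoxicity: 0% = DMSO alone and full effect = 92 µM tetraoctylammonium bromide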
Summary of the method: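 ATP luminescence (CellTiter-Glo) was measured after 16 hr compound exposure at 37 C of 2500 lymphoblastoid LYMP1-002 cells per well. Concentration-response curves were fitted with the Hill equation to give AC50.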

[2] = Cell Viability - LYMP2-019 (AID 973); conditions: LYMP2-019 lymphoblastoid cell line viability; series mostly up to 92.2 µM; note: nearly all actives have a fitted effect of over 55% in size; note: potency is the fitted concentration of half-maximal effect;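 for activity change, negative = cytotoxicity: 0% = DMSO alone and full effect = 92 µM tetraoctylammonium bromide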
Summary of the method: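 Human lymphoblastoid cells were seeded at 2500 cells/well, preincubated 5 hr at 37 C, then exposed to compounds for 24 hr at 37 C in complete medium. Intracellular ATP was measured by CellTiter-Glo luminescence; AC50 from Hill fits.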

[3] = Cell Viability - LYMP2-021 (AID 974); conditions: LYMP2-021 lymphoblastoid cells viability; series mostly up to 92.2 µM;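 note: compound exposure lasts 24 hours at 37 °C; nearly all actives have a fitted effect of over 55% in size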; note: potency is the fitted concentration of half-maximal effect; for activity change, negative = cytotoxicity: % is set by controls: 0 for no effect and ±100 for the full control effect
Summary of the method: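 Human lymphoblastoid cells (2500/well) were preincubated 5 hr at 37 C, then exposed to compounds for 24 hr at 37 C in complete medium. Intracellular ATP was read by CellTiter-Glo luminescence; AC50 came from Hill-equation fits of concentration-response data.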

[4] = Cell Viability - LYMP2-025 (AID 976); conditions: LYMP2-025 lymphoblastoid cell viability; series mostly up to 92.2 µM; note: potency is the fitted concentration of half-maximal effect;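 for activity change, negative = cytotoxicity: plate controls were DMSO only for no effect and tetraoctylammonium bromide control for full effect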
Summary of the method: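 Human lymphoblastoid LYMP2-025 cells (2500/well) were pre-incubated 5 hr at 37 C, then treated with compounds for 24 hr at 37 C in complete medium. Viability was read as intracellular ATP by CellTiter-Glo luminescence; AC50 from Hill fits.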

[5] = Cell Viability - LYMP2-014 (AID 983); conditions: LYMP2-014 lymphoblastoid cells, viability qHTS; series mostly up to 92.2 µM; note: nearly all actives have a fitted effect of over 50% in size; note: potency is the fitted concentration of half-maximal effect;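 for activity change, negative = cytotoxicity: plate controls were DMSO only for no effect and 92 µM tetraoctylammonium bromide for full effect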
Summary of the method: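 Human lymphoblastoid cells (2500/well) were pre-incubated 5 hr at 37 C, then exposed to compounds in complete medium for 24 hr at 37 C. Intracellular ATP was read by CellTiter-Glo luminescence after 30 min at room temperature; AC50 from Hill fits.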

[6] = Cell Viability - LYMP2-026 (AID 989); conditions: LYMP2-026 lymphoblastoid cell viability, qHTS; series mostly up to 92.2 µM; note: nearly all actives have a fitted effect of over 50% in size; note: potency is the fitted concentration of half-maximal effect
Summary of the method: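 Human lymphoblastoid cells (2500/well) in complete medium were preincubated 5 hr at 37 C, then exposed to compounds for 24 hr at 37 C. Cellular ATP was read by CellTiter-Glo luminescence; AC50 from Hill-equation fits of concentration-response data.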

[7] = Cell Viability - LYMP1-002 - Assay at 24 hr (AID 993); conditions: LYMP1-002 lymphoblastoid cells viability; series mostly up to 92.2 µM; note: potency is the fitted concentration of half-maximal effect
Summary of the method: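 Human lymphoblastoid LYMP1-002 cells, 2500/well in complete medium, were treated with compounds for 24 h at 37 C; intracellular ATP was read by CellTiter-Glo luminescence. AC50 values came from Hill-equation fits of qHTS concentration-response data.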

[8] = Cell Viability - LYMP1-002 - Assay at 40 hr (AID 994); conditions: LYMP1-002 lymphoblastoid cell viability; series mostly up to 92.2 µM; note: nearly all actives have a fitted effect of over 60% in size; note: potency is the fitted concentration of half-maximal effect
Summary of the method: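 Human lymphoblastoid cells, 2500/well in complete medium, were preincubated 5 hr at 37 C, then exposed to compounds for 40 hr at 37 C. Intracellular ATP was read by CellTiter-Glo luminescence after 30 min at room temperature; AC50 from Hill-equation fits.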

[9] = molecular target: Retinoic acid receptor RXR-alpha (Homo sapiens) (UniProt P19793); experiment: qHTS assay for small molecule antagonists of retinoid X receptor alpha signaling (AID 588546; active = well fitted inhibition curve with a large enough effect in the signal ratio, with a control signal flat, not every such curve was filed as active; the % refers to the signal ratio;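 note: cells stimulated with 9-cis-retinoic acid as agonist; % is set by controls: 0 for no effect and ±100 for the full control effect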); conditions: HEK293T RXRa-UAS-bla, beta-lactamase ratio, antagonist mode
Summary of the method: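 Beta-lactamase reporter inhibition, read as CCF4 fluorescence ratio (ex 405, em 460/530 nm) after 2 h at RT. HEK293T UAS-bla cells, 2500/well, were stimulated with 9-cis-RA at 500 or 100 nM final alongside test compound for 18 h at 37 C.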

[10] = qHTS assay for small molecule disruptors of the mitochondrial membrane potential - 1 hr assay (AID 651754; calls by dose curve; note: nearly all actives have a fitted effect of over 35% in size; note: potency is the fitted concentration of half-maximal effect); conditions: series mostly up to 92.2 µM
Summary of the method: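 HepG2 cells, attached overnight at 37C, were exposed to compound or DMSO vehicle for 1 hr at 37C, 5% CO2, then stained with Mito-MPS dye for 30 min. Red aggregate versus green monomer fluorescence reports membrane potential.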

[11] = qHTS assay for environmental chemicals that activate the Aryl hydrocarbon Receptor (AhR) signaling pathway (AID 651777); conditions: 1A2-DRE human hepatoma cells, luciferase, 24 h; activation: hits give high values; note: nearly all actives have a fitted effect of over 15% in size; note: potency is the fitted concentration of half-maximal effect; for activation: % of control where 0% means no effect
Summary of the method: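 Human hepatoma 1A2-DRE cells stably carrying a DRE/CYP1A2 promoter–luciferase reporter, 1,200 cells/well, exposed to compound 24 hr at 37 C. Luciferase read by One-Glo luminescence after 30 min at room temperature; increased signal marks AhR activation.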

[12] = Cell Viability - HepG2 (AID 433; calls by dose curve;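 note: potency is the fitted concentration of half-maximal effect; potency for ATP loss meaning cytotoxicity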); conditions: qHTS
Summary of the method: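 Cytotoxicity read as ATP loss (CellTiter-Glo luminescence) after 40 hr compound exposure of HepG2, 1500 cells/well, 37 °C. AC50 by Hill equation; 0% set by DMSO, 100% inhibition by 100 uM tamoxifen.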

[13] = Cell Viability - Renal Proximal Tubule (AID 545); conditions: renal proximal tubule cells viability, primary cells of rat origin; at 91.7 µM (top of the series);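 note: 0% = DMSO only and -100% = 100 µM tamoxifen; nearly all actives have a fitted effect of over 40% in size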
Summary of the method: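 Viability taken as intracellular ATP (CellTiter-Glo luminescence) after 40 hr, 37 °C compound treatment of primary proximal tubule cells from rat kidney, 1000 cells/well; Hill-equation fits of qHTS concentration-response data gave AC50.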

[14] = MultiTox-Fluor Cytotoxicity Assay - LYMP1-001 - Live Cells (AID 947); conditions: LYMP1-001 lymphoblastoid cells, live-cell protease fluorescence viability; series mostly up to 92.2 µM;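 note: 0% = DMSO only and full inhibition = tetraoctylammonium bromide control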
[15] = MultiTox-Fluor Cytotoxicity Assay - LYMP1-002 - Live Cells (AID 955); conditions: LYMP1-002 lymphoblastoid live-cell protease fluorescence viability; series mostly up to 46.1 µM; note: % is set by controls: 0 for no effect and ±100 for the full control effect
Summary of the method: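 Human lymphoblastoid LYMP1-002 cells, 2500/well in complete medium, rested 5 hr at 37 C, then exposed to compounds for 16 hr at 37 C. Live-cell protease cleavage of GF-AFC read by fluorescence (Ex/Em 405/510) after 60 min at room temperature; AC50 from Hill fits.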

[16] = MultiTox-Fluor Cytotoxicity Assay - LYMP1-003 - Dead Cells (AID 961); conditions: LYMP1-003 lymphoblastoid cells, dead-cell protease fluorescence; series mostly up to 92.2 µM; note: nearly all actives have a fitted effect of over 70% in size
Summary of the method: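 LYMP1-003 lymphoblastoid, 2500 cells/well, 5 hr settle then 16 hr cpd at 37 C; MultiTox-Fluor reagent 60 min RT; Ex/Em 485/520 dead-cell signal; norm. DMSO = 0%, 15 uM tetraoctylammonium bromide = 100%; Hill AC50.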

[17] = Cell Viability - LYMP2-002 (AID 977); conditions: LYMP2-002 lymphoblastoid cell viability, qHTS; series mostly up to 92.2 µM;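 note: plate controls were DMSO only for no effect and 92 µM tetraoctylammonium bromide for full effect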
Summary of the method: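 Cytotoxicity is scored as concentration-dependent loss of cellular ATP in a human lymphoblastoid line after 24 hr compound treatment at 37 C. AC50 is obtained by modelling concentration-response data with the Hill equation.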

[18] = Cell Viability - LYMP2-006 (AID 978); conditions: LYMP2-006 lymphoblastoid cell viability, qHTS; series mostly up to 92.2 µM; note: nearly all actives have a fitted effect of over 60% in size; note: potency is the fitted concentration of half-maximal effect; for activity change, negative = cytotoxicity: % is set by controls: 0 for no effect and ±100 for the full control effect
Summary of the method: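 Potency values are Hill-fit AC50s for decreases in intracellular ATP (CellTiter-Glo luminescence). LYMP2-006 lymphoblastoid cells, 2500 per well, were exposed to compound in complete culture medium for 24 hr at 37 C.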

[19] = Cell Viability - LYMP2-016 (AID 984); conditions: LYMP2-016 lymphoblastoid cell viability, qHTS; series mostly up to 92.2 µM; note: % is set by controls: 0 for no effect and ±100 for the full control effect; nearly all actives have a fitted effect of over 55% in size
Summary of the method: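 Cytotoxicity was scored by luminescent ATP content (CellTiter-Glo) after 24 h compound exposure at 37 C of a human lymphoblastoid line at 2500 cells/well. Concentration-response data were fitted to the Hill equation for AC50.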

[20] = qHTS assay for small molecule activators of the p53 signaling pathway (AID 651743; active = well fitted activation curve with a large enough effect in the signal ratio, not every such curve was filed as active; the % refers to the signal ratio; note: potency is the fitted concentration of half-maximal effect; for activation: % of control where 0% means no effect); conditions: HCT-116 p53RE-bla, beta-lactamase FRET ratio, 16 h; activation: hits give high values
Summary of the method: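 Screen for p53 pathway agonists uses stably transfected p53RE-bla HCT-116 cells, 4,000 per well, treated 16 h at 37 C with compounds in DMSO.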

Retinoic acid receptor RXR-alpha (Homo sapiens), sequence (P19793 whole entry, looked up): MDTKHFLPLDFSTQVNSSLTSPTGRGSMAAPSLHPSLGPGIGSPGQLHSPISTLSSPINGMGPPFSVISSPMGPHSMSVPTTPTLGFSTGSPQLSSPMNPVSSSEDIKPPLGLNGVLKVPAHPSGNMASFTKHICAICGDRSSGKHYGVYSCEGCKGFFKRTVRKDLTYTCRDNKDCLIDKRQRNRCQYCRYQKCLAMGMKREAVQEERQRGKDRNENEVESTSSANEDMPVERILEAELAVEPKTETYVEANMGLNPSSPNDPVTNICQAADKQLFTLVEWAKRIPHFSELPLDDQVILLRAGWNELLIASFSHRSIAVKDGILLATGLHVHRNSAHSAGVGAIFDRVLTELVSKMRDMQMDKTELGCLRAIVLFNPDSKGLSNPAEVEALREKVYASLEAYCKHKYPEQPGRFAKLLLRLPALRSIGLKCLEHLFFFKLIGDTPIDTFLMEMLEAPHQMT

NC1=NC(S)C2N=CN=C2N1 (stereo not given)
inactive: max response [9] 2.23% | Potency [10] | activation [11] -2.51%
active: Potency [1] 12.6 µM | Potency [2] 10 µM | Potency [3] 15.8 µM | Potency [4] 3.16 µM | Potency [5] 15.8 µM | Potency [6] 12.6 µM | Potency [7] 10 µM | Potency [8] 2 µM

C=CCOC(=O)c1ccccc1C(=O)OCC=C
inactive: Potency [12] > 92 µM | activity change, negative = cytotoxicity [13] -7.06% | Potency [14] | Potency [1] | Potency [15] | Potency [16] | Potency [2] | Potency [3] | Potency [4] | Potency [17] | Potency [18] | Potency [5] | Potency [19] | Potency [6] | Potency [7] | Potency [8] | max response [9] -2.1% and -17.2% | activation [20] -0.242% and -1.19% | Potency [10] | activation [11] -0.581% and 2.86%

S=C1NC=NC2N=CNC12 (stereo not given)
active: Potency [12] 1.23 µM | Potency [20] 10 µM
inactive: Potency [14] | Potency [15] | Potency [16] | Potency [17] | Potency [18] | Potency [19] | max response [9] -10.4% | Potency [10] | activation [11] -2.14%

O=C1c2ccccc2C(=O)C1c1ccc2ccccc2n1
active: Potency [18] 39.8 µM | Potency [10] 0.944 µM | Potency [11] 39.8 µM and 7.08 µM
inactive: activity change, negative = cytotoxicity [13] -13.3% | Potency [14] | Potency [1] | Potency [15] | Potency [16] | Potency [2] | Potency [3] | Potency [4] | Potency [17] | Potency [5] | Potency [19] | Potency [6] | Potency [7] | Potency [8] | max response [9] -20% | activation [20] 5.56% and 14%

Cc1ccc([N+](=O)[O-])c(C)c1
inactive: Potency [12] > 92 µM | activity change, negative = cytotoxicity [13] -0.903% | Potency [14] | Potency [1] | Potency [15] | Potency [16] | Potency [2] | Potency [3] | Potency [4] | Potency [17] | Potency [18] | Potency [5] | Potency [19] | Potency [6] | Potency [7] | Potency [8] | max response [9] -1.42% and 0.976% | activation [20] 0.814% and -2.3% | Potency [10] | activation [11] -0.465% and 2.75%

CCCCCCCCCCCCCCC1CO1 (stereo not given)
inactive: Potency [12] > 92 µM | activity change, negative = cytotoxicity [13] -7.28% | Potency [14] | Potency [1] | Potency [15] | Potency [16] | Potency [2] | Potency [3] | Potency [4] | Potency [17] | Potency [18] | Potency [5] | Potency [19] | Potency [6] | Potency [7] | Potency [8] | max response [9] 5.21% and -18.5% | activation [20] 0.526% and -2.5% | activation [11] 0.108% and 0.658%

CN(C)CCCCCCN(C)C
inactive: Potency [12] > 92 µM | activity change, negative = cytotoxicity [13] -0.404% | Potency [14] | Potency [1] | Potency [15] | Potency [16] | Potency [2] | Potency [3] | Potency [4] | Potency [17] | Potency [18] | Potency [5] | Potency [19] | Potency [6] | Potency [7] | Potency [8] | max response [9] 23.1% | activation [20] -2.74% | Potency [10] | activation [11] 1.69%

O=C(O)CC(C(=O)O)C(CC(=O)O)C(=O)O (stereo not given)
inactive: Potency [12] > 92 µM | activity change, negative = cytotoxicity [13] -9.72% | Potency [14] | Potency [1] | Potency [15] | Potency [16] | Potency [2] | Potency [3] | Potency [4] | Potency [17] | Potency [18] | Potency [5] | Potency [19] | Potency [6] | Potency [7] | Potency [8] | max response [9] -2.56% and -11.2% | activation [20] -3.49% and -0.408% | Potency [10] | activation [11] -0.527% and 0.126%

C1OCOCO1
inactive: Potency [12] > 92 µM | activity change, negative = cytotoxicity [13] -10.6% | Potency [14] | Potency [1] | Potency [15] | Potency [16] | Potency [2] | Potency [3] | Potency [4] | Potency [17] | Potency [18] | Potency [5] | Potency [19] | Potency [6] | Potency [7] | Potency [8] | max response [9] 38.1% | activation [20] -3.32% | Potency [10] | activation [11] -0.144%
